# Laboratory results from ChEMBL document CHEMBL4296182, “CO-ADD screening of NIH NCI Diversity Set V”.
# For part of these data: Potency and affinity values are given separately.
# Tests used:
# Staphylococcus aureus = experiment: Antibacterial activity against Staphylococcus aureus MRSA ATCC 43300 (CO-ADD:GP_020); MIC in CAMBH media using NBS plates, by Resazurin F(560/590); format: functional; conditions: Concentration 20 uM, ASSAY_TEST Inhibition of Bacterial Growth, detection method Resazurin, Fluorescence (ex560/em590), MEDIA CAMHB, plate type 384well, CORNING #3640, time 18 hr
# Acinetobacter baumannii = experiment: Antibacterial activity against Acinetobacter baumannii ATCC 19606 (CO-ADD:GN_034); MIC in CAMBH media using NBS plates, by Resazurin F(560/590); format: functional; conditions: Concentration 20 uM, ASSAY_TEST Inhibition of Bacterial Growth, detection method Resazurin, Fluorescence (ex560/em590), MEDIA CAMHB, plate type 384well, CORNING #3640, time 18 hr
# Escherichia coli = experiment: Antibacterial activity against Escherichia coli ATCC 25922 (CO-ADD:GN_001); MIC in CAMBH media using NBS plates, by Resazurin F(560/590); format: functional; conditions: Concentration 20 uM, ASSAY_TEST Inhibition of Bacterial Growth, detection method Resazurin, Fluorescence (ex560/em590), MEDIA CAMHB, plate type 384well, CORNING #3640, time 18 hr
# Klebsiella pneumoniae = conditions: Concentration 20 uM; ASSAY_TEST Inhibition of Bacterial Growth; detection method Absorption (OD600); MEDIA CAMHB; plate type 384well; NBS; CORNING #3640; time 18 hr
# Candida albicans = conditions: 20 µM
# Cryptococcus neoformans = conditions: Concentration 20 uM; ASSAY_TEST Inhibition of Fungal Growth; detection method Resazurin; Absorption (OD600-OD570); plate type 384well; NBS; CORNING #3640
Structure (SMILES),Inhibition (Staphylococcus aureus),Inhibition (Acinetobacter baumannii),Inhibition (Escherichia coli),Inhibition (Klebsiella pneumoniae),Inhibition (Candida albicans),Inhibition (Cryptococcus neoformans)
CCOC(=O)c1c(N)ssc1=S,5.44%,2.94%,-3.33%,23.27%,10.5%,-3.18%
COC(=O)C1CC(O)C(O)C(O)C1 (configuration not stated),17.7%,-10.09%,12.92%,15.79%,1.86%,-4.69%
COc1c(NC(C)=O)c2ccccc2c2ccccc12,12.56%,4.74%,1.88%,16.73%,5.3%,-2.59%
NC(=O)C1=C(N)c2ccccc2C1c1ccccc1 (configuration not stated),-22.4%,2.22%,-18.86%,1.18%,4.94%,28.25%
CC(C)(C)n1nc(C2CC2)cc1NC(=O)Nc1ccccc1,5.22%,-11.36%,8.62%,7.92%,1.47%,-6.02%
CC1=CC(=O)Nc2cncnc2N1,4.06%,-8.47%,8.98%,13.83%,0.16%,0.91%
O=C(Nc1ccc(Cl)c(Cl)c1)Nc1ccccc1O,-10.29%,0.1%,-13.39%,5.08%,3.05%,15.14%
Clc1nnc2c3ccccc3ccn12,-3.22%,2.03%,3.3%,8.71%,1.01%,-9.43%
C=CCN(CC=C)C(=O)Nc1cc(OC)ccc1OC,-0.3%,-10.17%,5.84%,8.16%,3.21%,-3.48%
N#Cc1ncc(Cl)c2ccccc12,-8.29%,-4.37%,-2.85%,7.91%,0.23%,-7.62%
CC1=CC2(C)NC(=O)C(C)C12 (configuration not stated),9.76%,-10.3%,6.64%,6.26%,-0.72%,-9.55%
CC(=O)OC1COC(OC(C)=O)CO1 (configuration not stated),-14.46%,-1.98%,-12.48%,0.6%,-0.61%,10.42%
O=C(O)c1nn(-c2ccccc2-c2nnc(O)nc2O)c(=O)[nH]c1=O,28.61%,10.46%,9.27%,22.91%,1.7%,4.78%
O=C(Nc1ccc(Cl)c([N+](=O)[O-])c1)Nc1nc2ccccc2s1,44.46%,0.46%,3.52%,21.95%,9.03%,11.69%
Cc1ccc2c(c1)c1ccc3c(c1n2C)C(=O)C=CC3=O,2.62%,-23.42%,6.78%,6.78%,22.6%,22.59%
CSc1cccc(NC(=O)Nc2nc3c(C)cccc3s2)c1,-3.9%,2.69%,8.83%,7.86%,-0.92%,-2.59%
CN1CN(C)C(c2ccncc2)=C1c1ccncc1,5.44%,14.08%,-2.65%,0.75%,-0.59%,-1.9%
Nc1nc(S)c2ncn(C3CCCC3)c2n1,16.34%,-8.37%,6.43%,18.77%,-3.88%,-14.08%
C=CCNC(=S)N1CCN(c2ccccc2Cl)CC1,6.69%,9.34%,-14.86%,17.35%,32.7%,-0.57%
COc1ccc(/N=C\c2c(O)ccc3c2oc2cc(Cl)c(O)c(Cl)c23)cc1,-3.23%,0.5%,-4.89%,17.64%,2.89%,-10.03%
CCCCNc1cc(Cl)nc(N)n1,19.23%,-9.43%,4.85%,9.91%,0.7%,-8.27%
CN(C)c1ccc(/N=N\c2cccc3ccoc23)cc1,-15.18%,-4.75%,-16.41%,-3.95%,3.86%,-4.24%
